A selection: hits, their analogues and other compounds. The true share with any hit is near 12%.
BAZ2B block = qHTS Assay for Inhibitors of BAZ2B; Bromodomain adjacent to zinc finger domain protein 2B (Homo sapiens), Q9UIF8; AlphaScreen BAZ2B-H3K14Ac peptide displacement; Potency, µM (top dose mostly 114 µM), without a hit: at the top dose activity change, negative = inhibition, actives largely listed as inhibitors; 360,000 tested, 4.4% active; also: potency is read from the fitted curve at half-maximal effect; % is scaled to controls: 0 for no effect and ±100 for the full control effect; nearly all actives have a fitted effect of over 60% in size
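BAZ2B 50 nM plus b-H3(5-23)K14Ac 50 nM, PBS pH 7.4/0.01% Tween-20, 30 min RT; compound added (max 110 uM), 30 min RT; streptavidin donor/Ni-chelate acceptor beads 10 ug/mL final, 20 min dark; AlphaScreen read.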
PLK1 PBD inh = qHTS for Inhibitors of PLK1-PDB (polo-like kinase 1 - polo-box domain): Primary Screen; Serine/threonine-protein kinase PLK1 (Homo sapiens), P53350; Plk1 PBD binding of FITC phosphopeptide, fluorescence polarization; Potency, µM, inactives show max response, negative = inhibition, usual class: inhibitors; 360,000 tested, 2.8% active; AID 720504, 2013; also: potency is read from the fitted curve at half-maximal effect; series mostly up to about 57 µM; % is scaled to controls: 0 for no effect and ±100 for the full control effect; nearly all actives have a fitted effect of over 65% in size
JMJD2A Tudor = qHTS Assay for Inhibitors of JMJD2A-Tudor Domain. Potency, µM (highest dose often 114 µM), for inactives: top-dose activity change, negative = inhibition, hits mostly inhibitors. 390,000 tested, 4.4% active. AlphaScreen JMJD2A-Tudor / H3K4me3 peptide binding. AID 504339, 2011; also: potency is read from the fitted curve at half-maximal effect; % is scaled to controls: 0 for no effect and ±100 for the full control effect; nearly all actives have a fitted effect of over 50% in size
Target sequence (O75164 whole entry, looked up, the tested form may be a part): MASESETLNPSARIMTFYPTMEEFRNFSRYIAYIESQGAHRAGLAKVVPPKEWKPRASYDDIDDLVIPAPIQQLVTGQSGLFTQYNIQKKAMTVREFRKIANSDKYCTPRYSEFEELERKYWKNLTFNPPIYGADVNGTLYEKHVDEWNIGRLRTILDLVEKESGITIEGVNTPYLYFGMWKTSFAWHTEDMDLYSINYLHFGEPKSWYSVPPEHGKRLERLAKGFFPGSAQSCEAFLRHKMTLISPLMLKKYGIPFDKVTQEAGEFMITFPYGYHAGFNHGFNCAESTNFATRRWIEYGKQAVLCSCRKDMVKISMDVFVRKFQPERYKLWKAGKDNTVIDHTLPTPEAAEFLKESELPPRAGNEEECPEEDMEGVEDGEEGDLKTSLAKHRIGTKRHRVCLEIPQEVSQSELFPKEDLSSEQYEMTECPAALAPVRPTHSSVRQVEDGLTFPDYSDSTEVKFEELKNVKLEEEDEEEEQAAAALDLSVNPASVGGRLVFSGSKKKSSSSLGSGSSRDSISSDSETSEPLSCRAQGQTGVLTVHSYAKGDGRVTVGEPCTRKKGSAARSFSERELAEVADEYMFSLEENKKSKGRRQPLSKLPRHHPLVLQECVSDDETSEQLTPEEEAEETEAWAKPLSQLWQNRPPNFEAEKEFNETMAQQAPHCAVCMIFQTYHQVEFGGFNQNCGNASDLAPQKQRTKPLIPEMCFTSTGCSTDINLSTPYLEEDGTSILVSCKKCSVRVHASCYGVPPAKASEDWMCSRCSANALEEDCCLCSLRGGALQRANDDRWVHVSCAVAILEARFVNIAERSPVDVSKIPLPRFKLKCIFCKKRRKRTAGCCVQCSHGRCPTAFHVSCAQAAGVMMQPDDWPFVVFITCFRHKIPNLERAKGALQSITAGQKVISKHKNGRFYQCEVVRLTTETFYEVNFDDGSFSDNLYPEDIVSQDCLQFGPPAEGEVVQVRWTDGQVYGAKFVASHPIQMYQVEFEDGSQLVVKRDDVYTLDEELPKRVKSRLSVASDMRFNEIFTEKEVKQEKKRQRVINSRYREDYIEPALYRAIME
HP1b binding inh = HTS for Inhibitors of HP1-beta Chromodomain Interactions with Methylated Histone Tails; Chromobox protein homolog 1 (Homo sapiens), P83916; 390,000 tested, 0.56% active; AID 540317, 2011; Potency, µM (titrated, usually from 114 µM), inactives show at the highest dose activity change, negative = inhibition, hits mostly inhibitors; AlphaScreen HP1-beta / biotin-H3K9me3 peptide binding; also: potency is read from the fitted curve at half-maximal effect; nearly all actives have a fitted effect of over 70% in size
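AlphaScreen: HP1-beta (50 nM) preformed 30 min with biotin-H3(1-18)K9me3 peptide (50 nM) in PBS pH 7.4, 0.01% Tween-20. Compound added for 30 min at RT, then streptavidin donor/nickel chelate acceptor beads (10 ug/mL) for 30 min.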
G9a inh = qHTS Assay for Inhibitors of Histone Lysine Methyltransferase G9a; Potency, µM (highest dose often 102 µM), for inactives: at the highest dose activity, negative = inhibition, most hits filed as inhibitors; AID 504332, 2011; G9a H3K9 monomethylation, AlphaScreen, 2 h; 350,000 tested, 8.8% active; Histone-lysine N-methyltransferase EHMT2 (Homo sapiens), Q96KQ7; also: potency is read from the fitted curve at half-maximal effect; % is scaled to controls: 0 for no effect and ±100 for the full control effect; nearly all actives have a fitted effect of over 75% in size
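Chemiluminescent proximity detection of H3K9 monomethylation, read after 10 min bead incubation in the dark. Reaction: 20 nM G9a, 500 nM biotin-H3K9 peptide, 20 uM SAM cofactor, 2 h, room temperature, following 15 min enzyme-compound preincubation.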
PI5P4Ka inh = qHTS for Inhibitors of phosphatidylinositol 5-phosphate 4-kinase (PI5P4K); Phosphatidylinositol 5-phosphate 4-kinase type-2 alpha (Homo sapiens), P48426; PI5P4Kalpha enzyme, ADP-Glo luminescence, 60 min; stronger effect = lower value; max response, %; 330,000 tested, 1.2% active; AID 652105, 2013; active = max response of -50% or lower; inconclusive = between -30% and -50%; inactive = -30% or higher; also: value at the top dose of about 77 µM; % is scaled to controls: 0 for no effect and ±100 for the full control effect
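PI5P4Kalpha ADP-Glo assay; 5 microM ATP final; 60 min RT reaction; HEPES pH 7.4/EGTA/CHAPS, 5% DMSO; controls lacking substrate or enzyme; luminescent end-point.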
The depositor's hits bear a star; ? = inconclusive; . = no result shown; [ ] = another dose, or the depositor's remark. Unless noted, calls follow the shape of the dose curve; as a rule, active = well fitted curve in the direction sought with a large enough effect; inconclusive = small, poorly fitted or top-dose-only effect, or another doubt; inactive = no such curve, though single readings can be large; an effect the other way counts as inactive or inconclusive.

SMILES	BAZ2B block	PLK1 PBD inh	JMJD2A Tudor	HP1b binding inh	G9a inh	PI5P4Ka inh
COC(=O)Oc1ccc(/C=N/NC(=O)CN(c2ccccc2Br)S(C)(=O)=O)cc1OC	-5.2%	-1.7%	-24.1%	12.7%	10.5%[0.501 µM]	-3.6
COc1cc2[nH]c(=S)n(NC(=O)CC(C)C)c(=O)c2cc1OC	?	-4.3%	3.55µM*	-2.1%	3.98µM*	.
CCCCCCn1c(=O)n2n(c1=O)C[C@]1(OC(=O)NCc3ccco3)CN(S(=O)(=O)c3ccc(C)cc3)C[C@]1(O)C2	.	-1.9%	.	.	.	1.4
COc1cc(C(=O)N/N=C(\C)Cc2ccccc2)cc(OC)c1OC	-7.8%	-3.6%	8.91µM*	11.2%	13.5%	0.3
Cc1c(NS(=O)(=O)c2cc(C(=O)NCCN(C)C)ccc2Cl)c(=O)n(-c2ccccc2)n1C	79.4µM*	-2.4%	?	10.5%	?	-7.3
O=[N+]([O-])c1cc(C(F)(F)F)cc([N+](=O)[O-])c1NCCNC(=S)Nc1ccc(Cl)c(Cl)c1	25.1µM*	4.2%	31.6µM*	-31.2%	.	3.3
COc1ccc(/C=C2/SC(=S)N(Cc3ccccc3)C2=O)cc1O	-7.2%	-0.7%	?	-4.8%	22.2%	4.4
CCC(=O)Nc1nnc(S(=O)(=O)N(C)Cc2ccccc2)s1	-0.1%	.	-20.1%	19.3%	-6.0%[59 µM]	.
CCN(CC)C(=O)CSc1nc2cc3c(cc2c(=O)n1Cc1ccc(OC)cc1)OCO3	56.2µM*	-26.4%	79.4µM*	18.0%	?	1.4
COc1ccc2[nH]cc(CCNc3ncncc3-c3ccccc3C)c2c1	.	.	.	.	7.5%[0.501 µM]	.
CCn1c2ccccc2c2cc(CNCc3ccc(OC)cc3OC)ccc21	44.7µM*	4.3%	?	?	39.8µM*	-1.4
CCOC(=O)c1csc(NC(=O)CCSc2ccccc2)n1	2.7%	-13.5%	-12.1%	78.2%	7.9%	-3.6
CCCCNC(=O)NS(=O)(=O)c1ccc(N)cc1	.	.	.	.	18.1%[59 µM]	.
Cc1cc(=O)n2[nH]c(NCc3ccc(F)cc3)nc2n1	-21.1%	.	-22.9%	22.6%	-41.1%[59 µM]	.
CN1CCC(C(=O)C(=O)O)C1=O (centres undefined)	.	-5.8%	20µM*	70.8µM*	.	23.1
CCc1cc(Cn2nc(-c3ccccc3)cc2C(=O)NCc2ccccc2OC)on1	5.1%	0.5%	-4.9%	30.0%	7.8%[2.33 µM]	0.4
COCCSc1nnc(NC(=O)c2cc(C(=O)OC)cc([N+](=O)[O-])c2)s1	-37.1%	-9.9%	-15.6%	20.1%	50.1µM*	-25.1
Cc1ccccc1S(=O)(=O)Nc1nc2ccccc2nc1N1CCOCC1	56.2µM*	-1.8%	1.0%	33.1%	-41.6%[12.7 µM]	0.7
CC(C)(C)NC(=O)C(c1cccc2ccccc12)n1c(=O)c(-c2ccccc2)nc2ccccc21 (centres undefined)	.	-12.9%	.	.	.	3.0
CNc1ncnc2c1ncn2[C@H]1CN(Cc2cccc3ccccc23)C[C@@H](CO)O1	.	-7.5%	.	.	.	-1.3
CCCCCn1c(NCc2ccccc2OC)nc2ccccc21	-19.2%	.	-24.4%	32.2%	-10.9%[59 µM]	.
CCN1CCN(c2ncc3c(n2)CCN(Cc2sccc2C)C3)CC1	?	.	?	21.3%	17.8µM*	.
CC(C)(C)c1ccc(C(=O)NCCCNC(=O)c2cccnc2)cc1	-3.0%	1.9%	-6.2%	14.7%	14.4%	0.4
O=C(CN1CCCC1)N1CCCC(c2ccc(F)cc2)c2ccc(F)cc21 (centres undefined)	-37.0%	6.0%	0.891µM*	?	28.2µM*	0.9
CCOc1ccc(C2C=C(c3ccc(C)cc3)Nc3nnnn32)cc1 (centres undefined)	?	26.7µM*	-9.9%[57.1 µM]	36.6%	50.1µM*	-12.3
CCCCC[C@H](O)/C=C/[C@@H]1[C@@H](C/C=C\CCCC(=O)OC)[C@@H](O)C[C@H]1O	14.1µM*	-15.3%	22.4µM*	?	39.8µM*	1.0

Assay outcomes (PubChem BioAssay)
